# Data as given in PubChem BioAssay (NCATS).
# Several values for one entry are separate records, joined by “and”; a condition that tells them apart may be missing. Identical values can stand only once. Results filed as inconclusive are left out. Activity calls are given as the source filed them. Unless noted, the call rests on the fitted dose curve; in most records, active means well fitted curve in the direction sought with a large enough effect; inconclusive means small, poorly fitted or top-dose-only effect, or another doubt; inactive means no such curve, though single readings can be large; an effect the other way counts as inactive or inconclusive.
# Experiments:
# [1] = Primary qHTS for inhibitors of nuclear receptor binding SET domain protein 2 (NSD2) in an isogenic RCH-ACV NSD2 p.E1099K mutant (9B) (AID 1645876); further: nearly all actives have a fitted effect of over 70% in size; further: potency means the concentration at half of the fitted maximal effect
# [2] = Primary qHTS for inhibitors of nuclear receptor binding SET domain protein 2 (NSD2) in an RCH-ACV wild type WT cells (2C) (AID 1645877); further: nearly all actives have a fitted effect of over 70% in size; further: potency means the concentration at half of the fitted maximal effect
# [3] = NCATS anti-infectives library activity on HEK293 viability as a counter-qHTS vs the C. elegans viability qHTS (AID 1745854); further: on the % scale 0 is the no-effect control and ±100 the full control effect
# Summary of the method: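 CellTiter-Glo luminescence, read on a CCD imager, scored viability of HEK293 cells after 24 hr compound exposure at 37C. Library tested in several concentrations, 1:5 steps, up to 41.7 uM; digitonin served as control.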
# [4] = target: N-terminal Xaa-Pro-Lys N-methyltransferase 1 (Homo sapiens) (UniProt Q9BV86); test: Confirmatory qHTS for Inhibitors of N-terminal methyltransferase 1 (NTMT1): MTaseGlo Assay (AID 1645874); further: potency means the concentration at half of the fitted maximal effect; nearly all actives have a fitted effect of over 65% in size
# Summary of the method: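 MTase-Glo luminescence measured SAH formed by 125 nM NTMT1 from 100 uM SAM and 1 uM SPKRIA peptide over 30 min at room temperature, following 15 min compound preincubation. Percent inhibition against no-enzyme and DMSO controls gave 4-parameter Hill fits.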
# [5] = target: Glutathione peroxidase 1 (Homo sapiens) (UniProt P07203); test: Primary qHTS Assay for Inhibitors of Recombinant Selenoprotein Glutathione Peroxidase 1 (GPX1) (AID 1845191); further: nearly all actives have a fitted effect of over 65% in size
# Summary of the method: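 GR-coupled readout: NADPH consumption tracked by fluorescence, ex 340/em 450 nm, at t=0 and after 15 min at RT. Final mix 10 nM GPX1, 1 mM GSH, 0.5 mM CHP, 0.5 mM NADPH, 100 nM GR, 0.01% BSA, following 30 min enzyme–compound preincubation.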
# [6] = NCATS anti-infectives library activity on the primary C. elegans qHTS viability assay (AID 1745855; calls by dose curve; further: potency means the concentration at half of the fitted maximal effect)
# Summary of the method: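 Titration-based screen in worms: eggs hatched overnight in M9, L1 larvae fed TOP10 capsules in S medium with compound, incubated 21 °C for 7 days; fluorescent objects gated by size and intensity at days 0, 3 and 7.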
# [7] = target: Phospholipid hydroperoxide glutathione peroxidase GPX4 (Homo sapiens) (UniProt P36969); test: Primary qHTS Assay for Inhibitors of Recombinant Selenoprotein Glutathione Peroxidase 4 (GPX4) (AID 1845192); further: nearly all actives have a fitted effect of over 65% in size; further: potency means the concentration at half of the fitted maximal effect; on activity change, negative = inhibition: on the % scale 0 is the no-effect control and ±100 the full control effect
# Summary of the method: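 Steps: GPX4 plus compound, 30 min RT; add GR/GSH/NADPH master mix; start with cumene hydroperoxide; read 340/450 nm fluorescence at 0 and 15 min. Finals were 200 nM GPX4, 1 mM GSH, 0.5 mM CHP, 0.5 mM NADPH, 100 nM GR.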
# [8] = qHTS drug screen for cell cycle checkpoint inhibitors in PARPi-resistant BRCA-mutant ovarian cancer cell lines. (AID 1963452; calls by dose curve); conditions: PEO1/OlaR viability, CellTiter-Glo luminescence, 96 h, stronger effect = lower value
# Summary of the method: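 PEO1, PEO4 and PEO1/OlaR ovarian cancer cells, 600 per well, exposed 96 h at 37C to a dilution series. Viability read by CellTiter-Glo luminescence, normalized to DMSO and empty wells; activity summarized as Z-AUC.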
# [9] = target: Catechol O-methyltransferase (Homo sapiens) (UniProt P21964); test: Confirmatory Screen for Target Class Profiling of Small Molecule Inhibitors of Methyltransferases (AID 1745852; calls by dose curve; further: potency means the concentration at half of the fitted maximal effect; on activity change, negative = inhibition: on the % scale 0 is the no-effect control and ±100 the full control effect); conditions: MTase-Glo luminescence, SAH detection, recombinant enzyme; measured here: COMT max response; stronger effect = lower value
# [10] = target: Guanidinoacetate N-methyltransferase (Homo sapiens) (UniProt Q14353); test: as above; conditions: MTase-Glo luminescence, SAH detection, recombinant enzyme; activity change, negative = inhibition: at 57.3 µM (top of the series) unless noted
# [11] = target: Nicotinamide N-methyltransferase (Homo sapiens) (UniProt P40261); test: as above; conditions: MTase-Glo luminescence, SAH detection, recombinant enzyme; measured here: NNMT max response; stronger effect = lower value
# [12] = target: Phenylethanolamine N-methyltransferase (Homo sapiens) (UniProt P11086); test: as above; conditions: MTase-Glo luminescence, SAH detection, recombinant enzyme; measured here: PNMT max response; stronger effect = lower value
# [13] = qHTS for Inhibitors of Ubiquitin-specific Protease USP2a Using CHOP2 as the Reporter: K633 Counterscreen (AID 652168); further: % of control where 0% means no effect
# Summary of the method: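 Detection-system control: fluorescence of K48-linked DiUb-4IQF substrate (100 nM as added) tracked over time, Ex 525/Em 598, with pinned compounds and no enzyme, in pH 8 Tris buffer containing beta-mercaptoethanol and 0.05% Chaps.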
# [14] = target: Ubiquitin carboxyl-terminal hydrolase 2 (Homo sapiens) (UniProt O75604); test: qHTS for Inhibitors of Ubiquitin-specific Protease USP2a Using CHOP2 as the Reporter: K484 Substrate (AID 652173); conditions: USP2 cleavage of DiUb K48 IQF substrate, fluorescence;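 further: cleavage of internally quenched K48 di-ubiquitin substrate measured as rising fluorescence over time; potency means the concentration at half of the fitted maximal effect; nearly all actives have a fitted effect of over 70% in size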
# Summary of the method: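 Kinetic fluorescence (Ex 525/Em 598) tracked cleavage of an internally quenched K48 di-ubiquitin substrate, added as a 100 nM solution. The enzyme was added as a 5 nM USP2 solution before compound pinning, with no-enzyme controls. Buffer: Tris pH 8, beta-mercaptoethanol, CHAPS.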
# [15] = measured here: PEO1 parental Z-AUC
# Sequence of Phenylethanolamine N-methyltransferase (Homo sapiens) (P11086 whole entry, looked up): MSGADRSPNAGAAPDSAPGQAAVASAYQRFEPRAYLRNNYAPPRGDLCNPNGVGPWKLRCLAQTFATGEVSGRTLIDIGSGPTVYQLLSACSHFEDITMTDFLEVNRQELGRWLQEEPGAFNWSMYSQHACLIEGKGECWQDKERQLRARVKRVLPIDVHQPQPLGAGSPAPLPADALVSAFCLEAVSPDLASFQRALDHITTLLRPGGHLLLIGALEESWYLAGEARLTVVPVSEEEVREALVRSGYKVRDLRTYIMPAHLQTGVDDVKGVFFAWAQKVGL
# Sequence of Phospholipid hydroperoxide glutathione peroxidase GPX4 (Homo sapiens) (P36969 whole entry, looked up): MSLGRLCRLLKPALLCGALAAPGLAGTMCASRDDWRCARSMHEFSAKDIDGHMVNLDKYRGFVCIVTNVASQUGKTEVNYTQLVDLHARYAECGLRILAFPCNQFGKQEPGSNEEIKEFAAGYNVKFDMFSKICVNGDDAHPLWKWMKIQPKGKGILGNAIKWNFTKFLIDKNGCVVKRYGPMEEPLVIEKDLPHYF
# Sequence of Glutathione peroxidase 1 (Homo sapiens) (P07203 whole entry, looked up): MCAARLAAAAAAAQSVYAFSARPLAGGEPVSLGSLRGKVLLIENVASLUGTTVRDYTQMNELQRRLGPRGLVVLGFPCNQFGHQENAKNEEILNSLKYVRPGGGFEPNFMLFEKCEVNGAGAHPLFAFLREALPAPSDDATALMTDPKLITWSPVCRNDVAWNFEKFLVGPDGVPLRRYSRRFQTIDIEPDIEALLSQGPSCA
# Sequence of Nicotinamide N-methyltransferase (Homo sapiens) (P40261 whole entry, looked up): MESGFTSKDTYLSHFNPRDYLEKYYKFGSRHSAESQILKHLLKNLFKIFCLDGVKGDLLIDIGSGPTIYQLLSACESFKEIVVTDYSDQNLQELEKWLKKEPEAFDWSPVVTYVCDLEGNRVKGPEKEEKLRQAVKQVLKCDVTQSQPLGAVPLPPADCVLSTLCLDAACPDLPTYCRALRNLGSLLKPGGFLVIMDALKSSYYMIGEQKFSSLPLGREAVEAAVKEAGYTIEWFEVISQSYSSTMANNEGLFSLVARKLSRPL
# Sequence of N-terminal Xaa-Pro-Lys N-methyltransferase 1 (Homo sapiens) (Q9BV86 whole entry, looked up): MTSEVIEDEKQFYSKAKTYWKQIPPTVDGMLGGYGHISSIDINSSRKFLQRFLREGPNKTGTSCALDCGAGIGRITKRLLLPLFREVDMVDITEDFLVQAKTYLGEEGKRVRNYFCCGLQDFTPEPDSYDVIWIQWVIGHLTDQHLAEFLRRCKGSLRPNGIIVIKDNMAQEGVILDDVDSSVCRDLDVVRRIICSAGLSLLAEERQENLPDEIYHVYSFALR
# Sequence of Catechol O-methyltransferase (Homo sapiens) (P21964 whole entry, looked up): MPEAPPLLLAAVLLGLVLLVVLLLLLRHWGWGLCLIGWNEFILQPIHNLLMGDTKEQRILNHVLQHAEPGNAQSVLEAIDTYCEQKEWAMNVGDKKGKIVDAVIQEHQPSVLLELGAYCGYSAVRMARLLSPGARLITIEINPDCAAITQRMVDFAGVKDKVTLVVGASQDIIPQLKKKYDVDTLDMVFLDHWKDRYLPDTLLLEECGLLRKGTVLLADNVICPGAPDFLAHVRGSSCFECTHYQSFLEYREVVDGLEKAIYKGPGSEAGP
# Sequence of Ubiquitin carboxyl-terminal hydrolase 2 (Homo sapiens) (O75604 whole entry, looked up): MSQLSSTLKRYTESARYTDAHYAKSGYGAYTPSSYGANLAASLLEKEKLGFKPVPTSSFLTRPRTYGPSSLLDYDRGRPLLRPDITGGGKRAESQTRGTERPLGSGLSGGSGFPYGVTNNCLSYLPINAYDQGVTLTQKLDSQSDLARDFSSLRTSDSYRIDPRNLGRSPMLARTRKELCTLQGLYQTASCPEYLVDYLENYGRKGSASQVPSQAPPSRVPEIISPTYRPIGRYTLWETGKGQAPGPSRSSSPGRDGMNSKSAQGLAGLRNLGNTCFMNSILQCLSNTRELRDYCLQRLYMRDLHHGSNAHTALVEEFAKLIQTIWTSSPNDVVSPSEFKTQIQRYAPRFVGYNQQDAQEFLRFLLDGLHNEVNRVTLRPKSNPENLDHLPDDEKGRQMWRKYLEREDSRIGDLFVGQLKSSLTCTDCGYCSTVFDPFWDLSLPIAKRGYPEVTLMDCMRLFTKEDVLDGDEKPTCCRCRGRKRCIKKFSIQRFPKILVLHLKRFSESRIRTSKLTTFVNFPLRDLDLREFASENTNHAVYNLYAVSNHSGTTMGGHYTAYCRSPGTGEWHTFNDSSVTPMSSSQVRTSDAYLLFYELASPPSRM
smiles,measurement,setting,value
[N-]=[N+]=N[C@]1(CO)O[C@@H](n2ccc(N)nc2=O)[C@@H](O)[C@@H]1O,Potency,[1],5.17 µM (active)
same,Potency,[2],3.66 µM (active)
same,outcome,[3],inactive
COc1cc2c(NC3CCN(C(C)C)CC3)nc(N3CCCN(CC4CCCCC4)CC3)nc2cc1OCCCN1CCCC1,Potency,[4],34.5 µM (active)
O=C(Nc1nc2c(s1)CCCC2)c1ccccc1F,Potency,[4],39.8 µM (active)
COc1cc2nc(Nc3ccc(C)c(C)c3)nc(N)c2cc1OC,Potency,[4],39.8 µM (active)
COc1c/c(=C2\C=c3ccccc3=N2)[nH]/c1=C/c1[nH]c(C)cc1C,Potency,[4],35 µM (active)
same,Potency,[5],inactive
Cc1cn(C2C[C@H](O)[C@@H](CO)O2)c(=O)[nH]c1=O (some centres not stated),Potency,[1],inactive
same,Potency,[2],inactive
Nc1ccc(F)cc1NC(=O)c1ccc(CNC(=O)/C=C/c2cccnc2)cc1,Potency,[1],1.05 µM (active)
same,Potency,[2],1.18 µM (active)
same,outcome,[3],inactive
same,Potency,[6],inactive
same,Potency,[5],inactive
same,Potency,[7],inactive
O=c1c(-c2ccc(O)cc2)coc2cc(O[C@@H]3O[C@H](CO)[C@@H](O)[C@H](O)[C@H]3O)ccc12,Potency,[1],16.6 µM (active)
same,Potency,[2],16.6 µM (active)
same,outcome,[3],inactive
same,Potency,[5],inactive
same,Potency,[7],inactive
same,Z-AUC,[8],1.43 (inactive)
same,Z-AUC,[8]; [15],1.29
same,Z-AUC,[8]; measured here: PEO4 Z-AUC,1.57
CCN1CCN(c2ccc(Nc3ccc(-c4ccc(C(N)=O)cc4)n4ncnc34)cc2)CC1,Potency,[1],9.2 µM (active)
same,Potency,[2],7.31 µM (active)
same,activity,[9],-0.444%
same,"activity change, negative = inhibition",[10],0%
same,activity,[11],-65.3%
same,activity,[12],-8.41%
same,Potency,[5],inactive
CC(C)CCNc1ncnc2c1cnn2-c1cccc(Cl)c1,Potency,[4],14.1 µM (active)
Cc1ccc(C)n1-c1cccc(C(=O)O)c1,Potency,[4],6.02 µM (active)
CC(=O)O/N=C1/C(c2c(O)[nH]c3cc(Br)ccc23)=Nc2ccccc21,Potency,[1],1.84 µM (active) and 2.09 µM (active)
same,Potency,[2],2.06 µM (active) and 2.09 µM (active)
same,outcome,[3],inactive
same,Potency,[6],20.5 µM (active)
same,Potency,[5],inactive
same,Potency,[7],inactive
same,Z-AUC,[8],-1.48 (inactive)
same,Z-AUC,[8]; [15],0.461
same,Z-AUC,[8]; measured here: PEO4 Z-AUC,-0.699
CCCS(=O)(=O)c1nc(NC2CC2)cc(-c2ccc3c(ccn3C3CC(C)(C)NC(C)(C)C3)c2)n1,Potency,[1],2.48 µM (active)
same,Potency,[2],2.21 µM (active)
same,activity,[9],-4.11%
same,"activity change, negative = inhibition",[10],1.84% [at 19.1 µM]
same,activity,[11],-12%
same,activity,[12],-6.24%
same,Potency,[5],inactive
same,Potency,[7],inactive
same,Z-AUC,[8],-1.38 (inactive)
same,Z-AUC,[8]; [15],-1.22
same,Z-AUC,[8]; measured here: PEO4 Z-AUC,-1.57
Oc1cccc(Nc2ccnc3[nH]c4ccccc4c23)c1,Potency,[1],4.11 µM (active)
same,Potency,[2],4.11 µM (active)
same,activity,[9],-17.6%
same,Potency,[10],48.2 µM (active)
same,activity,[11],-74.1%
same,activity,[12],-25.8%
same,Potency,[5],inactive
O=C1NC(=O)/C(=C\c2ccc(-c3ccc(F)cc3O)o2)S1,Potency,[1],13 µM (active)
same,Potency,[2],11.6 µM (active)
O=C1NC(=O)/C(=C/c2ccc(-c3ccc(F)cc3)o2)S1,Potency,[1],inactive
CCCCOc1ccc(CC/C=C2\SC(=O)N(CCN)C2=O)cc1,Potency,[1],9.2 µM (active)
same,Potency,[2],8.2 µM (active)
O=C1N=C(O)S/C1=C\c1ccc2nccnc2c1,Potency,[1],18.4 µM (active)
same,Potency,[2],20.6 µM (active)
COc1cc2c(NC3CCN(C)CC3)nc(N3CCCN(C)CC3)nc2cc1OCCCN(C)C,Potency,[1],inactive
same,Potency,[2],inactive
same,activity,[9],3.04%
same,"activity change, negative = inhibition",[10],3.96%
same,activity,[11],-9.37%
same,activity,[12],-4.66%
same,Potency,[5],inactive
same,Potency,[7],18 µM (active)
same,Z-AUC,[8],-0.893 (inactive)
same,Z-AUC,[8]; [15],-0.915
same,Z-AUC,[8]; measured here: PEO4 Z-AUC,-1.6
COc1cc2c(NC3CCN(C(C)C)CC3)nc(N3CCCN(CC4CCCCC4)CC3)nc2cc1OCCCN1CCCCC1,Potency,[4],43.5 µM (active)
COc1cc(-c2nc3ccc(Cl)cn3c2Nc2ccc3c(c2)OCCO3)ccc1O,Potency,[4],5.15 µM (active)
Cc1ccc(S(=O)(=O)Nc2cnccc2C(=O)Nc2nc(-c3cccc(C)c3)cs2)cc1,outcome,[13],inactive
same,Potency,[14],1.37 µM (active)
same,Potency,[4],17.3 µM (active)
c1csc(-c2nc3ccccn3c2Nc2ccc3c(c2)OCCO3)c1,Potency,[4],6.49 µM (active)
O=c1cc(-c2ccccc2)oc2ccc(O)cc12,Potency,[4],20 µM (active)
same,Potency,[1],18.4 µM (active)
same,Potency,[5],inactive
